AC50 and outcome data for 21 compounds are collected here from PubChem BioAssay (EPA / NIEHS).

Holding throughout (details): mRNA level, 48 h; actives raise or lower the signal
Read-out in test [1]: Lipase C (LIPC), LIPC (gene 3990)
The test can be described thus: LTEA_HepaRG_LIPC: Life Technologies and Expression Analysis (LTEA) Assay for Lipase C (LIPC) using HepaRG (AID 2283514). The method in brief:
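Read-out is LIPC transcript level by TaqMan qRT-PCR, normalized to three housekeeping genes, after 48 h chemical treatment of human HepaRG liver cells. Curves span eight concentrations topping at 100 uM; activity in either direction scored relative to 0.5% DMSO.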

Read-out in test [2]: Lipoprotein lipase (LPL), LPL (gene 4023)
Nature of the test: LTEA_HepaRG_LPL: Life Technologies and Expression Analysis (LTEA) Assay for Lipoprotein lipase (LPL) using HepaRG (AID 2283515). The method in brief:
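Read-out is LPL transcript level by qRT-PCR, normalized to three housekeeping genes and fitted bidirectionally against the DMSO control. Human HepaRG cells received chemicals for 48 h at up to 100 uM.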

Read-out in test [3]: MicroRNA 122 (MIR122), gene 406906
The test can be described thus: LTEA_HepaRG_MIR122: Life Technologies and Expression Analysis (LTEA) Assay for MicroRNA 122 (MIR122) using HepaRG (AID 2283516). Further: the transcript read is the microRNA miR-122. The method, boiled down: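 HepaRG plated 48 h, switched to serum-free induction medium, then treated in duplicate for 48 h (100 uM top, half-log steps, 0.5% DMSO vehicle). RNA isolated, qRT-PCR performed, concentration-response fitted both directions relative to DMSO.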

Read-out in test [4]: matrix metalloproteinase-10 (MMP10), MMP10 (gene 4319)
The test can be described thus: LTEA_HepaRG_MMP10: Life Technologies and Expression Analysis (LTEA) Assay for matrix metalloproteinase-10 (MMP10) using HepaRG (AID 2283517). The method, boiled down: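 Gain or loss of MMP10 mRNA is fitted relative to the 0.5% DMSO vehicle. The human hepatic line HepaRG receives a 48-hour serum-free exposure, in duplicate, with a maximum concentration of 100 uM.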

Read-out in test [5]: MYC, MYC (gene 4609)
The test can be described thus: LTEA_HepaRG_MYC: Life Technologies and Expression Analysis (LTEA) Assay for MYC using HepaRG (AID 2283518). The method in brief: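 Cells are thawed, plated and cultured 48 h, then treated for 48 h with test chemicals (eight half-log concentrations from 100 uM, 0.5% DMSO vehicle). RNA is isolated and MYC expression quantified by qRT-PCR against three housekeeping genes.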

Read-out in test [6]: matrix metalloproteinase-3 (MMP3), MMP3 (gene 4314)
The test can be described thus: LTEA_HepaRG_MMP3: Life Technologies and Expression Analysis (LTEA) Assay for matrix metalloproteinase-3 (MMP3) using HepaRG (AID 2283519). The method in brief: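 HepaRG, human; 48 h dosing, 8 conc. (max 100 uM, half-log), duplicate, 0.5% DMSO. Readout: MMP3 transcript by Fluidigm TaqMan qRT-PCR, ACTB/GAPDH/POLR2A-normalised. Gain or loss fitted vs DMSO.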

Read-out in test [7]: Paternally Expressed 10 (PEG10), PEG10 (gene 23089)
Nature of the test: LTEA_HepaRG_PEG10: Life Technologies and Expression Analysis (LTEA) Assay for Paternally Expressed 10 (PEG10) using HepaRG (AID 2283520). The method in brief: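 HepaRG, 48 h post-plating → serum-free induction medium → 48 h chemical exposure (duplicate, 8-pt, max 100 uM, half-log, 0.5% DMSO) → lysis in RLT → TaqMan qRT-PCR for PEG10, ACTB/GAPDH/POLR2A normalisation.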

Read-out in test [8]: Nuclear factor NF-kappa-B p105 subunit (Homo sapiens) (UniProt P19838)
The test can be described thus: LTEA_HepaRG_NFKB1: Life Technologies and Expression Analysis (LTEA) Assay for Nuclear Factor Kappa B Subunit 1 (NFKB1) using HepaRG (AID 2283521). The method in brief:
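Differentiated human HepaRG cells in serum-free induction medium with 0.5% DMSO were exposed for 48 h to eight half-log concentrations, top 100 uM, in duplicate. NFKB1 mRNA measured by Fluidigm TaqMan qRT-PCR, normalised to ACTB, GAPDH and POLR2A; bidirectional fit versus DMSO.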

Read-out in test [9]: Protein phosphatase 2A (PPP2R4), PTPA (gene 5524)
The test can be described thus: LTEA_HepaRG_PPP2R4: Life Technologies and Expression Analysis (LTEA) Assay for Protein phosphatase 2A (PPP2R4) using HepaRG (AID 2283522). The method in brief:
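Readout is PPP2R4 transcript level by microfluidic qRT-PCR after 48 h chemical treatment of human HepaRG liver cells. Concentrations spanned 100 uM downward in half-log steps; gain or loss of signal was fitted relative to DMSO.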

The source made the active and inactive calls. How the source made its calls: active means hit-call score of the fitted dose curve at least 0.9, where 1 is the maximum; inactive means score below 0.9.

Chain of Nuclear factor NF-kappa-B p105 subunit (Homo sapiens) (P19838 whole entry, looked up): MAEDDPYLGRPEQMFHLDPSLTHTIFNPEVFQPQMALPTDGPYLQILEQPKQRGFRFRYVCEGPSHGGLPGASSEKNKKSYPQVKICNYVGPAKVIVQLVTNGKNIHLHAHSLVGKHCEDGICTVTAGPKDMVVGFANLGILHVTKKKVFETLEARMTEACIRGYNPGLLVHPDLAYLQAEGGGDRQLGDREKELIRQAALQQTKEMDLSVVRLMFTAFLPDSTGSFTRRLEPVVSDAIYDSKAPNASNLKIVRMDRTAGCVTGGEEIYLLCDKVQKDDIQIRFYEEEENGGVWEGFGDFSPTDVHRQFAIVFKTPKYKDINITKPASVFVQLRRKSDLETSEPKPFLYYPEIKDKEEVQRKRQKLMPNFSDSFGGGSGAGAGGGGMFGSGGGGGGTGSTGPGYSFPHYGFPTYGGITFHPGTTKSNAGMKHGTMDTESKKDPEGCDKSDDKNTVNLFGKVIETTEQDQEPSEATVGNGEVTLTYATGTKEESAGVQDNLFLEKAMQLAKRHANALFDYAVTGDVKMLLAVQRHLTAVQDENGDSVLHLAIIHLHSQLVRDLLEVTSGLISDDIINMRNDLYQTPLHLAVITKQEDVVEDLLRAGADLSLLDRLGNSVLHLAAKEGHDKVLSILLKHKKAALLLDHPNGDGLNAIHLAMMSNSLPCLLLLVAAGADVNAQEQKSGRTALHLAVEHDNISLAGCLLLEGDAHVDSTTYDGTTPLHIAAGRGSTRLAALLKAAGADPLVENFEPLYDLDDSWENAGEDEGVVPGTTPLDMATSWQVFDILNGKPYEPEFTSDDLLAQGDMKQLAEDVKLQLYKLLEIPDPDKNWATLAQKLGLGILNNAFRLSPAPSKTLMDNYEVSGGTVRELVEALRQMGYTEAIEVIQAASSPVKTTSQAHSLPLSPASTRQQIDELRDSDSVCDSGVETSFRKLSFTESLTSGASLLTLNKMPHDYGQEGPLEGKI

As to `CC(C)(C)C(O)(CCc1ccc(Cl)cc1)Cn1cncn1` (centres undefined), the AC50 (in general, the concentration giving half of the maximal activity seen) in test [1] is 71.8 µM (active); in test [2], 74.4 µM (active); in test [3], 78.1 µM (active); in test [5] it was 50 µM (active); in test [9], 50 µM (active). Further, the compound was called inactive in test [4], in test [6], in [7] and in test [8].

Take `Oc1ccccc1Cl`: the outcome in [1], in [2], in [3], in test [4], in test [5] and in test [6] was inactive. Further, the compound was called inactive in test [7], in [8] and in [9].

On to `Nc1ccc([N+](=O)[O-])cc1`, for which the compound was called inactive in test [1], in test [2], in test [3], in test [4], in test [5] and in [6]. The compound was classed as inactive in test [7], in test [8] and in test [9].

With `CCOC(=O)[C@]1(c2ccccc2)Oc2ccccc2[C@@H]1N`, the AC50 in test [1] is 77.3 µM (active); in test [2] it was 50 µM (active); in test [4] it was 92.9 µM (active); in test [5], 89.5 µM (active); in test [6], 72.8 µM (active); in test [7], 62.5 µM (active). In addition, the result in [3], in test [8] and in test [9] was inactive.

For the compound `CCCCCCCCn1sccc1=O`, the AC50 in test [1] was 80.9 µM (active); in [3], 82.3 µM (active); in [4], 76.6 µM (active); in test [7], 52 µM (active). The outcome in test [2], in test [5], in [6], in [8] and in test [9] was inactive.

As to `CC(C)(C)OOC(=O)c1ccccc1`, the compound was called inactive in test [1], in test [2], in test [3], in [4], in [5] and in test [6]. Moreover, the compound was called inactive in [7], in test [8] and in [9].

As to `c1ccc(NNc2ccccc2)cc1`, the outcome in test [1], in test [2], in [3], in [4], in test [5] and in test [6] was inactive. Also, the compound was called inactive in test [7], in test [8] and in test [9].

As for `[Cl-].[Cl-].[Hg+2]`, the compound was called inactive in test [1], in [2], in test [3], in test [4], in test [5] and in [6]. In addition, the compound was called inactive in [7], in test [8] and in test [9].

Regarding `CCCCC(CC)COC(=O)c1ccc(C(=O)OCC(CC)CCCC)c(C(=O)OCC(CC)CCCC)c1` (centres undefined), the call in test [1], in test [2], in test [3], in test [4], in [5] and in test [6] was inactive. Moreover, the compound was classed as inactive in [7], in test [8] and in test [9].

In the case of `CCC12COCN1COC2`, the result in test [1], in [2], in test [3], in test [4], in test [5] and in test [6] was inactive. The result in [7], in test [8] and in test [9] was inactive.

Regarding `C1=Cc2cccc3cccc1c23`, the compound was classed as inactive in test [1], in test [2], in test [3], in [4], in test [5] and in test [6]. The call in [7], in [8] and in test [9] was inactive.

With `CCCCOC(=O)c1ccccc1C(=O)OCc1ccccc1`, the result in test [1], in test [2], in [3], in test [4], in test [5] and in [6] was inactive. The compound was classed as inactive in [7] and in [8]. Also, the concentration at half-maximal activity (AC50) in [9] is 0.349 µM (active).

With `c1ccc(N=Nc2ccccc2)cc1`, the compound was classed as inactive in test [1], in test [2], in [3], in [4], in [5] and in test [6]. For the same compound, the call in [7], in test [8] and in [9] was inactive.

On to `CN(C)C(=O)Nc1ccc(Cl)cc1`, for which the outcome in test [1], in [2], in test [3], in test [4], in test [5] and in [6] was inactive. In addition, the compound was called inactive in test [7], in test [8] and in test [9].

As for `CN(C)c1ccc(C(=O)c2ccc(N(C)C)cc2)cc1`, the AC50 in test [1] was 33 µM (active); in test [7], 22.3 µM (active). Besides, the outcome in test [2], in [3], in test [4], in test [5], in [6] and in test [8] was inactive. Besides, the compound was called inactive in test [9].

Turning to `c1ccc2c(c1)-c1cccc3cccc-2c13`, the call in [1], in test [2], in [3], in test [4], in test [5] and in test [6] was inactive. Also, the compound was called inactive in test [8] and in [9]. Further, in [7], the AC50 is 50 µM (active).

Turning to `Cc1ccc(N)c(N)c1`, the outcome in test [1], in test [2], in test [3], in test [4], in [5] and in [6] was inactive. For the same compound, the outcome in test [7], in test [8] and in test [9] was inactive.

With `Brc1ccc(Oc2ccccc2)cc1`, the result in test [1], in [2], in test [3], in test [4], in test [5] and in test [6] was inactive. The outcome in test [7], in test [8] and in test [9] was inactive.

As to `CC(O)CCO` (centres undefined), the compound was called inactive in [1], in test [2], in test [3], in test [4], in [5] and in [6]. The result in test [7], in test [8] and in test [9] was inactive.

Turning to `O=C(Nc1ccccc1)c1ccccc1I`, the AC50 is 50 µM (active) in test [1], 50 µM (active) in test [3], 41.6 µM (active) in test [5] and 31.2 µM (active) in test [7]. Moreover, the outcome in test [2], in [4], in test [6], in test [8] and in test [9] was inactive.

Consider `CCCCCOC(=O)c1ccccc1C(=O)OCCCCC`, for which the compound was called inactive in [1], in test [2], in [3], in [4], in [5] and in [6]. Moreover, the result in test [7], in test [8] and in test [9] was inactive.
